Compound activity as filed in PubChem.
TDP1 block = qHTS Assay for Inhibitors of Tyrosyl-DNA Phosphodiesterase (TDP1). AID 485290, 2010. recombinant TDP1, AlphaScreen DNA substrate cleavage. Potency, µM (titrated, usually from 130 µM), without a hit: at the highest dose activity change, negative = inhibition, hits mostly inhibitors. actives 0.28% (n = 350,000); also: potency is read from the fitted curve at half-maximal effect; % is scaled to controls: 0 for no effect and ±100 for the full control effect; nearly all actives have a fitted effect of over 40% in size
Target sequence (Q9NUW8 whole entry, looked up): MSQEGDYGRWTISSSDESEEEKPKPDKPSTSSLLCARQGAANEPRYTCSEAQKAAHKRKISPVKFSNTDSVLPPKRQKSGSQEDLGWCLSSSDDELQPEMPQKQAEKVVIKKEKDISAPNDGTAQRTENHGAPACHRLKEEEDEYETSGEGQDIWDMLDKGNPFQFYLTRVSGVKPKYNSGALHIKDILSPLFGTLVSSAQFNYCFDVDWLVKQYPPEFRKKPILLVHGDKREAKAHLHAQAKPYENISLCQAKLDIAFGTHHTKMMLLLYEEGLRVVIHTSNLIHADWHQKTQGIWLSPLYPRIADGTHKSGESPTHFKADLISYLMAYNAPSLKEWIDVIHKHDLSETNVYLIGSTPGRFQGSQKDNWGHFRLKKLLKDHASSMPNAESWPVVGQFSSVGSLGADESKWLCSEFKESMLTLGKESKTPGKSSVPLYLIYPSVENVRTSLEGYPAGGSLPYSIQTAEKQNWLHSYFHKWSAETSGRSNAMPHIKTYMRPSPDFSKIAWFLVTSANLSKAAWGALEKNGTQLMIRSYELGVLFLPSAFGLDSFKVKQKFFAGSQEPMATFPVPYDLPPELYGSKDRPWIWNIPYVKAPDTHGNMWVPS
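Steps: enzyme plus compound, 15 min RT; add biotin/phosphotyrosine-FITC oligonucleotide (15 nM final), react 5 min; add donor/acceptor beads (10 ug/ml final), 10 min; read AlphaScreen. Tdp1 at 1 nM final.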
IL1B secr inh = qHTS for Inhibitors of Inflammasome Signaling: IL-1-beta AlphaLISA Primary Screen; THP-1 LPS/ATP IL-1B secretion, AlphaLISA, 16 h; active compounds read low; activity change, % at 57.5 µM; actives 4.7% (n = 360,000); in the data active = activity change below about -50%; inconclusive = mostly about -30% to -49%; also: % is scaled to controls: 0 for no effect and ±100 for the full control effect
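Secreted IL-1B measured by AlphaLISA bead assay after 16 h compound exposure of THP-1 cells; compounds (final up to 57.5 uM) added 1 h before LPS (250 ng/mL) and ATP (1.25 mM) stimulation; lower signal means less secretion.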
DT40 TDP1 CPT = qHTS for Inhibitors of human tyrosyl-DNA phosphodiesterase 1 (TDP1): qHTS in cells in presence of CPT; chicken DT40 Tdp1-/-;hTDP1 cells + 20 nM CPT, ATP luminescence, 48 h; actives 12% (n = 420,000); AID 686979, 2013; Potency, µM (top dose mostly 46.2 µM), for inactives: top-dose activity change, negative = growth inhibition, most hits filed as inhibitors; also: potency is read from the fitted curve at half-maximal effect; % is scaled to controls: 0 for no effect and ±100 for the full control effect; nearly all actives have a fitted effect of over 55% in size
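Chicken DT40 Tdp1-/- cells stably complemented with human TDP1 were seeded at 400 cells/well in medium containing 20 nM camptothecin, exposed to pin-transferred compounds, and grown at 37 °C for at least 48 hr. Viability was read as ATP luminescence.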
TGFb inhibitor = qHTS for Inhibitors of TGF-b; AID 588855, 2011; actives 1.2% (n = 410,000); HepG2 CAGA-GFP TGF-b/SMAD3 reporter, GFP fluorescence, 18 h; TGF-beta stimulated, 500 pg/mL final; Potency, µM (doses to about 46.1 µM), inactives show at the top dose activity, negative = inhibition, usual class: inhibitors; also: potency is read from the fitted curve at half-maximal effect; % is scaled to controls: 0 for no effect and ±100 for the full control effect; nearly all actives have a fitted effect of over 65% in size
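First, reporter cells (HEPG2 CAGA-GFP) rested 2 h at 37 degrees C. Next, compounds were pinned in and TGF-beta added to 500 pg/mL final. After 18 h, GFP was imaged per cell and summed per well.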
TDP1 cell noCPT = qHTS for Inhibitors of human tyrosyl-DNA phosphodiesterase 1 (TDP1): qHTS in cells in absence of CPT | actives 15% (n = 420,000) | Potency, µM (series often up to 46.2 µM), inactives show top-dose activity change, negative = growth inhibition, hits mostly inhibitors | DT40 Tdp1-/- hTDP1 cells, no CPT, ATP luminescence, 48 h; also: potency is read from the fitted curve at half-maximal effect; % is scaled to controls: 0 for no effect and ±100 for the full control effect; nearly all actives have a fitted effect of over 55% in size
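Luminescent ATP content (CellTiter-Glo) served as the growth readout. Knockout chicken DT40 cells expressing human TDP1 were exposed to compounds without camptothecin for a minimum 48 hr at 37 °C.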
HepG2 tox = qHTS for Inhibitors of TGF-b: Cytotox Counterscreen; HepG2 CAGA-GFP viability, ATP luminescence, 18 h; Potency, µM (highest dose often 46.1 µM), for inactives: at the top dose activity change, negative = cytotoxicity, hits mostly cytotoxic; actives 0.76% (n = 410,000); also: potency is read from the fitted curve at half-maximal effect
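HepG2 CAGA-GFP cells (1000/well, DMEM with 1% FBS) received compound, then TGF-beta at 500 pg/mL final, and were incubated 18 hours at 37 degrees C. Viability was read by CellTiter-Glo luminescence. Media-only wells were set as complete cell-killing and DMSO as no toxicity.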
An asterisk follows results filed as active; ? = inconclusive; nt = no result given; [ ] = another dose, or the depositor's remark. The list is not random: actives were taken first. Their share in the collection is about 19%. Unless noted, calls follow the shape of the dose curve; as a rule, active = well fitted curve in the direction sought with a large enough effect; inconclusive = small, poorly fitted or top-dose-only effect, or another doubt; inactive = no such curve, though single readings can be large; an effect the other way counts as inactive or inconclusive.

SMILES	TDP1 block	IL1B secr inh	DT40 TDP1 CPT	TGFb inhibitor	TDP1 cell noCPT	HepG2 tox
CCOC(=O)c1c(C)nc(C)c(C(=O)OCC)c1-c1cccc([N+](=O)[O-])c1	nt	-18	-27%	-4%	?	-25%
O=S(=O)(c1ccc(Cl)c(C(F)(F)F)c1)N1CCN(CC(O)COCC2CCCO2)CC1 (centres undefined)	-3%	-2	21µM*	0%	18µM*	3%
Cc1ccc(NCc2cccn2-c2nnc(N3CCC(C(=O)NCCc4ccccc4)CC3)s2)cc1	4%	nt	?	nt	?	-2%
CC(NC(=O)/C(C#N)=C/c1ccc([N+](=O)[O-])o1)c1ccccc1 (centres undefined)	8%	-105*	0.65µM*	?	0.73µM*	-79%
Cc1sc(NC(=O)Nc2ccccc2)c(C(N)=O)c1C	8%	-76*	?	-6%	-24%	-3%
CCN1CCN(C(=O)c2cccc(OC3CCN(S(=O)(=O)N(C)C)CC3)c2)CC1	1%	17	2%	0%	9%	0%
Cc1ccccc1OCc1ccc(-c2nc(C#N)c(N3CCC(C(N)=O)CC3)o2)o1	10%	nt	?	-2%	?	-47%
CC(C)c1ccc(CC(=O)N2CCC2(C)C(=O)NCc2cccc3ccccc23)cc1 (centres undefined)	nt	-19	?	-15%	?	-22%
CC(=O)N1c2ccccc2CC1C(=O)N1CCN(c2ccccc2F)CC1 (centres undefined)	-1%	nt	?	-24%	-4%	-51%
COc1cccc(-c2nn(-c3ccccc3)cc2CO)c1	2%	?	-2%	1%	-15%	1%
Cc1c(C(=O)Nc2ccc(Nc3ccccc3)cc2)cccc1[N+](=O)[O-]	9%	?	9.2µM*	-21%	8.2µM*	-41%
Cc1cc(C)cc(NC(=O)CSCc2cc(=O)c3cc(Cl)ccc3[nH]2)c1	5%	nt	8%	-3%	-1%	3%
O=C(NCCN1CCOCC1)c1ccc(Cl)c(S(=O)(=O)N2CCCC2)c1	0%	5	1%	-16%	-1%	-7%
Cc1ccc(S(=O)(=O)c2cn(CC(=O)Nc3ccc4c(c3)OCO4)c3ccccc3c2=O)cc1	4%	nt	0%	?	?	-13%
CC(C)CCNC(=O)C1CC2Cn3c(nc4cc(Cl)c(Cl)cc43)C2N1C (centres undefined)	nt	-21	?	-20%	23µM*	-26%
COc1ccc(-c2nc3n(n2)C(c2ccc(O)cc2)C(C(=O)Nc2cccnc2)=C(C)N3)cc1OC (centres undefined)	nt	nt	5%	-2%	0%	2%
CCc1ccc(OCC(=O)N/N=C(\C)c2ccc(-n3ccnc3)cc2)cc1	5%	-21	?	-14%	16µM*	-10%
C(=C\c1cccc2ccccc12)/c1nnc(-c2cccs2)o1	nt	0	29µM*	?	?	-31%
Cc1ccc(C(=O)NCC(=O)N2CCCN(C)CC2)cc1C	0%	-4	-13%	-8%	-12%	-2%
Cc1nn(Cc2c(Cl)cccc2Cl)c(C)c1NC(=O)CCCn1nc([N+](=O)[O-])c(Cl)c1C	0%	-7	?	18%	21µM*	-12%
COc1ccc(CCNc2oc(-c3ccccc3OC)nc2C#N)cc1OC	3%	-11	?	?	18µM*	-20%
COc1ccc(NC(=O)CN(c2cc(C)cc(C)c2)S(=O)(=O)c2c(C)noc2C)cc1OC	-3%	13	?	0%	?	-1%
O=c1c(-c2cccc(F)c2)nc2cncnc2n1Cc1ccccc1	nt	nt	?	nt	16µM*	nt
Cc1ccnc(NC(=O)c2ccc(C(=O)c3ccccc3)cc2)c1	nt	-17	18µM*	-9%	21µM*	-21%
CCCN1CCN(CCNC(=O)Nc2cc(OC)cc(OC)c2)CC1	7%	nt	-17%	-33%	3%	-18%
SMILES	TDP1 block	IL1B secr inh	DT40 TDP1 CPT	TGFb inhibitor	TDP1 cell noCPT	HepG2 tox
COc1ccc2[nH]c3c(c2c1)CCN1C(=O)C(CC(=O)NCc2ccc(OC)c(OC)c2)C[C@H](C(=O)N2CCOCC2)[C@@]31C (some centres undefined)	1%[56.1 µM]	-6	1%	-21%	-15%	11%
Cc1ccc(S(=O)(=O)/N=C(/Nc2ccccc2C)c2ccccc2)cc1	-3%	-7	?	1%	?	-11%
CCCc1nc(C)cc(N2CCN(c3ccccc3)CC2)n1	nt	-3	29µM*	?	21µM*	-13%
COc1cc(Cl)c(C)cc1NC(=O)COC(=O)C1=COCCO1	nt	28	2%	-13%	5%	1%
Fc1cccc(CSc2ncnc3c2ncn3C2CCCCO2)c1 (centres undefined)	nt	-11	?	-1%	?	11%
CCOC(=O)c1c(C)[nH]c(C(=O)N2CCc3cc(OC)c(OC)cc3C2)c1C	nt	-61*	10µM*	?	16µM*	-1%
CC(=O)N1c2ccccc2CC1C(=O)N1CCN(c2cccc(C)c2C)CC1 (centres undefined)	-6%	nt	23µM*	0%	15µM*	-6%
N#CC(C#N)=C1C(=O)N(CCN2CCOCC2)c2ccccc21	nt	nt	29µM*	?	?	22µM*
C=C1C(=O)O[C@H]2[C@H]1[C@@H](O)CC(=C)[C@@H]1CC(=O)[C@@H](C)[C@H]21	nt	-92*	5.2µM*	-4%	6.5µM*	0%
CCOc1ccc(N(CC(=O)NC2CCCCC2)S(=O)(=O)c2ccccc2)cc1	-19%	-15	-4%	7%	?	-27%
C[C@]12CCC(=O)CC1CCC1C2CC[C@@]2(C)C1CC[C@@]21CCO1 (some centres undefined)	nt	-12	?	-4%	21µM*	1%
Cc1cc(Cl)c(S(=O)(=O)NC2CCCCC2)cc1OCC(=O)Nc1nncs1	-3%	17	26µM*	-10%	23µM*	0%
COc1ccc(C)cc1NC(=O)c1ccc2c(c1)CCN2S(=O)(=O)c1ccc(Cl)cc1	5%	nt	-26%	?	-3%	-16%
CCn1cc(C(=O)NCCCN(CC(C)C)CC(C)C)c(=O)c2cc(S(=O)(=O)N3CCc4ccccc4C3)ccc21	0%	nt	8%	?	-10%	-19%
O=C(NCC(O)CO)c1ccc2[nH]c3ccccc3c2c1 (centres undefined)	-6%[56.1 µM]	-6	25%	?	4%	0%
